# RXFP1 antagonist = blocks the human relaxin receptor RXFP1 | HEK293-RXFP1, relaxin-stimulated cAMP HTRF, 30 min; hits give low values | actives 0.59% (n = 350,000) | activity change, negative = inhibition, % at 57.5 µM;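 active = activity change of -60% or lower, but not beyond a set lower limit; inconclusive = change between -60% and -40%, or beyond the set limit; inactive = change above -40%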
# Target sequence (Q9HBX9 whole entry, looked up): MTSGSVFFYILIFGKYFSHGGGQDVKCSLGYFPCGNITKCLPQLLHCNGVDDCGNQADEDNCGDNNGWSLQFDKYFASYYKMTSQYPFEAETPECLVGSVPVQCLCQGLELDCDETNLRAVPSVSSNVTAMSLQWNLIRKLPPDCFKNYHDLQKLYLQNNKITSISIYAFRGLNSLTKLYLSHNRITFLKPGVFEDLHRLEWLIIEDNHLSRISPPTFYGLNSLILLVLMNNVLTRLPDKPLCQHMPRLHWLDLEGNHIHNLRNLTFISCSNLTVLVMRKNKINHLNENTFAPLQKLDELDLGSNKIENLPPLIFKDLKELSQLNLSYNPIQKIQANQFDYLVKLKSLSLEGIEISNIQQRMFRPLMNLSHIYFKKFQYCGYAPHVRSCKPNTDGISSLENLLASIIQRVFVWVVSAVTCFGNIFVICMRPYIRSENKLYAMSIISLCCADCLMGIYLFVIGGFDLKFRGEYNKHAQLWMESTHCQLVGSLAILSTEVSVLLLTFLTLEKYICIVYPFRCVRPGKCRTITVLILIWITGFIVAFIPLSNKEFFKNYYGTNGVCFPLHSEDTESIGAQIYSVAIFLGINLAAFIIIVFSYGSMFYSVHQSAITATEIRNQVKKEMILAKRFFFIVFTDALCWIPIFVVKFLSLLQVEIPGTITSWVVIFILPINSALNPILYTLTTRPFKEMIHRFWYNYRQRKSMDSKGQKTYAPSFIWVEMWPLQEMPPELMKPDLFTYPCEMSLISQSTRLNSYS
# RXFP1 agonist = activates the human relaxin receptor RXFP1; HEK293T-RXFP1 cAMP TR-FRET, 30 min; response scale: percent of porcine relaxin response, buffer zero; actives 0.3% (n = 370,000); Potency, µM (doses to about 57.5 µM), actives largely listed as activators; also: nearly all actives have a fitted effect of over 60% in size
#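 Agonist response is measured as cAMP accumulation in an RXFP1-transfected HEK293T line under PDE4 inhibition. Values are scaled between buffer-only and 29 nM porcine relaxin, and EC50s come from standard Hill equation fits.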
# gsp antag = gsp mutant antagonism. gsp-mutant cells, cAMP HTRF, 30 min. Potency, µM (doses to about 76.9 µM), usual class: inhibitors. actives 0.4% (n = 340,000). AID 624288; calls by dose curve; cell line not stated here;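 also: intracellular cAMP measured with PDE inhibitor Ro 20-1724 present during compound exposure; nearly all actives have a fitted effect of over 65% in size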
#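 Measurement of cellular cAMP by homogeneous time-resolved fluorescence following a 30 min compound exposure at 37C. The PDE inhibitor […] was present throughout; the assay buffer was DPBS with 0.05% BSA and 0.005% Tween 20.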
# CCT modulator = changes cytosolic chaperonin activity | AID 651819 | actives 0.3% (n = 360,000) | purified chaperonin ATPase assay, HTRF ADP detection, 30 min | activity change, % (no concentration beside the values), hits read low; in the data active = activity change below about -30%
#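 Enzyme 40 or 20 nM (batch-dependent) in Tris pH 7.4/KCl/MgCl2/DTT; cpd 76 uM single point; ATP 10 uM; 30 min 37 °C; Transcreener ADP HTRF detection, 30 min RT; ratio 665/615.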
# Mm-Cpn inhibitor = inhibitors of Methanococcus maripaludis chaperonin TRiC (MmCpn); purified Mm-Cpn ATPase, ADP Transcreener TR-FRET; Potency, µM (doses to about 76.9 µM), hits mostly inhibitors; actives 0.031% (n = 330,000); AID 504842; also: nearly all actives have a fitted effect of over 80% in size
#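 25 nM Mm-CPN + cpd, 10 min 37°C; + 10 uM ATP, 30 min 37°C; buffer 30 mM Tris pH 7.4, 100 mM KCl, 5 mM MgCl2, 1 mM DTT; Transcreener ADP HTRF detection 30 min RT.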
# gsp ag = activates gsp, the McCune-Albright syndrome mutation; Potency, µM (titrated, usually from 76.9 µM), most hits filed as activators; gsp mutant cells, cAMP HTRF, 30 min; actives 0.13% (n = 340,000); AID 624287; active = well fitted activation curve with a large enough effect; inconclusive = small, poorly fitted or top-dose-only effect, or another doubt; inactive = no such curve, though single readings can be large or run the other way; cell line not stated here;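 also: phosphodiesterase inhibitor Ro 20-1724 added with compounds to block cAMP breakdown; nearly all actives have a fitted effect of over 60% in size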
#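 Cells stably selected in G418 were plated at 2000/well, grown 16-24 hr, then given compounds in DMSO with the PDE inhibitor […] (300 uM solution added) for 30 min at 37C; cAMP was read by HTRF.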
# Numbers stand for hits; - = inactive; ? = inconclusive; . = no result given; [ ] = another dose, or the depositor's remark. The list is not random: actives were taken first. Their share in the collection is about 1.2%. Unless noted, calls follow the shape of the dose curve; as a rule, active = well fitted curve in the direction sought with a large enough effect; inconclusive = small, poorly fitted or top-dose-only effect, or another doubt; inactive = no such curve, though single readings can be large; an effect the other way counts as inactive or inconclusive.
SMILES,RXFP1 antagonist,RXFP1 agonist,gsp antag,CCT modulator,Mm-Cpn inhibitor,gsp ag
Cc1ccc(N(Cc2cccs2)C(=O)C(C)Oc2ccc(Cl)c(C)c2)cc1 (stereo not given),-100,-,.,.,.,.
CCOC(=O)C1(Cc2cccc(OC)c2)CCN(Cc2cccc3c2OCO3)CC1,-94.5,-,-,-,-,-[15.4 µM]
O=C(CSc1nc2ccccc2nc1Cc1ccc(F)cc1)Nc1ccc2c(c1)OCO2,-,-,.,.,.,.
Cc1ccc(-c2noc(CNC(=O)c3ccccc3)n2)cc1,-,-,.,.,.,.
O=S(=O)(Nc1ccc(-c2ccc(N3CCOCC3)nn2)cc1)c1ccc(Cl)c(Cl)c1,-,-,35.5µM,-,-,-[15.4 µM]
Cc1oc(-c2ccc(C(=O)NCc3ccccc3)cc2)nc1CN1CCc2ccccc21,-,-,.,.,.,.
Cc1ccc(NC(=O)CSC(N)=O)cc1Cl,-,-,-,-,-,-
Cc1cc(O)c(C(C)C)cc1NC(=S)Nc1cc(C(C)C)c(O)cc1C,-,.,28.2µM,-,.,-
Oc1c(C=Nc2cccnc2)sc2ccccc12,-,-,-,-,-,-
OCCC1CN(Cc2cc(F)ccc2-n2cccn2)CCN1C1CCCC1 (stereo not given),-,-,-,-30,-,?
CC(C)CCN1CCN(Cc2cc(F)ccc2-n2cccn2)CC1CCO (stereo not given),-,-,-,-,-,-[15.4 µM]
NC(=O)SCC(=O)Nc1ccc(Cl)c(Cl)c1,-71,-,-,-,?,-
CCn1c(/C=C/c2ccc(O)cc2)nc2ccccc2c1=O,-71,-,-,-,-,-[15.4 µM]
O=C(c1ccc2ncsc2c1)N1CCCCC1,-,-,-,-35.6,-,-
COc1cc(NC(=O)CC[C@H]2O[C@@H](n3cnc4c(NC(=O)c5ccccc5)ncnc43)[C@H](O)[C@@H]2O)cc(OC)c1OC,.,.,.,-,.,.
COc1ccccc1-c1noc(CSc2nnc(Cc3ccccc3)n2-c2ccc(C)c(C)c2)n1,-65,-,.,.,.,.
O=C1C=CC(=O)N1CCCCCCCCCCN1C(=O)C=CC1=O,-,.,35µM,-,.,-
CC(C)Cn1c(-c2cccs2)nc2ccccc21,-,-,-,-,-,?
O=C(NCc1ccc2c(c1)CCN2C(=O)c1ccncc1)c1ccc(Cl)cc1,-,-,.,.,.,.
Cc1ccc(Cl)cc1-n1ncc2c(NCCc3ccccc3)ncnc21,-,-,.,.,.,.
CC1(CCc2ccccc2)NC(=O)N(CC(=O)Nc2c(F)cccc2F)C1=O (stereo not given),-,.,-,-51,-,-
O=C(NCC(=O)N1CCN(S(=O)(=O)c2ccccc2)CC1)c1ccc2ccccc2c1,-,-,?,-,-,-
OC(CN1CCCCC1)Cn1c2ccc(Cl)cc2c2cc(Cl)ccc21 (stereo not given),-62,-,-,-,-,-[15.4 µM]
Clc1ccc(-c2cccc3nccn23)c(Cl)c1,.,.,.,-77,.,.
O=[N+]([O-])c1ccc(Nc2ccccc2)c2nonc12,-,-,-,-,-,-
SMILES,RXFP1 antagonist,RXFP1 agonist,gsp antag,CCT modulator,Mm-Cpn inhibitor,gsp ag
Cc1nn(-c2ccc(F)cc2)c(-n2cccc2)c1C(=O)NCCc1ccc(Cl)cc1,.,-,.,.,.,.
CCc1ccc(CNCc2c(C(=O)O)n(Cc3cccc(F)c3)c3cc(OC)ccc23)cc1,-,-,.,.,.,.
N#CC(=C=[N-])C1=C(C#N)C(c2ccccc2F)C([n+]2ccccc2)C(O)(C2CC2)N1 (stereo not given),-,25.1µM,-,-,-,-
CCc1cc2c(N3CCN(c4ccccc4)CC3)ncnc2s1,-,-,50.1µM,-,-,-
CC1CCCC(C)N1C(=O)Cn1nnc(-c2ccccc2)n1 (stereo not given),-,-,-,-,-,16µM
Cc1ccc(CN(C(=O)COc2c(C)cccc2C)C2CCS(=O)(=O)C2)o1 (stereo not given),-,-,.,.,.,.
CC(=O)c1c(C)[nH]c(C(=O)COc2ccc(C#N)cc2)c1C,-,-,-,-,-,-
COc1ccccc1CNC(=O)CSc1ncc2c(n1)-c1ccc(Cl)cc1N(Cc1ccccc1)S2(=O)=O,-,4.5µM,.,.,.,.
CC(=O)c1ccc(-c2ccc(C(=O)N3CCN(c4ccc(F)cc4)CC3)o2)cc1,-,-,28µM,-,-,-
CCn1c(SCC(=O)N2CCN(C)CC2)nc2c1c(=O)n(C)c(=O)n2C,-,-,-,-,-,?
O=C(Nc1cccc2c(=O)cc(-c3nn[nH]n3)oc12)c1ccc(OCCCCc2ccccc2)cc1,-,.,.,.,.,.
C[C@H]1NCc2cc(-c3ccc4c(=O)c(C(=O)O)cn(C5CC5)c4c3OC(F)F)ccc21,-,.,.,.,.,.
CCN(Cc1ccccc1)S(=O)(=O)c1ccc(F)c(C(=O)Nc2ccc(C(C)C)cc2)c1,-,-,.,.,.,.
CCN(CC)S(=O)(=O)c1ccc(C(=O)NCCSc2c(-c3ccc(F)cc3)[nH]c3ccccc23)cc1,-,-,.,.,.,.
COc1ccc(NC(=O)CN(C)C(=O)C23CC4CC(CC(C4)C2)C3)cc1,-,-,-,-,-,-
CC12CCC(=O)N1C(C(=O)Nc1nc3ccc(S(C)(=O)=O)cc3s1)CS2 (stereo not given),-,-,-,-,-,-
O=C(CCCn1c(=O)c2cccn2c2ccccc21)NCc1ccccc1Br,-,?,.,.,.,.
O=S(=O)(NNc1ccc(Cl)nn1)c1ccc(F)cc1,-,-,-,-69,-,-[15.4 µM]
COC(=O)c1cc2oc(C)cc2n1Cc1c(C)cc(C)cc1C,-,-,.,.,.,.
CCOC(=O)C(CC)Sc1ccc2nnc(-c3cccnc3)n2n1 (stereo not given),-,18µM,-,-,-,-[15.4 µM]
CCOc1ccc(/C=C/c2nc(C#N)c(N(C)C)o2)cc1,-,-,.,.,.,.
Cc1cc(OCC(C)C)ccc1/C(O)=C1/C(=O)C(=O)N(Cc2cccnc2)C1c1ccncc1 (stereo not given),-,?,-,-,-,5.6µM
CC1CN(CCCCOc2cccc(Oc3ccccc3)c2)CC(C)O1 (stereo not given),-63.9,-,-,-,-,-[15.4 µM]
O=C(Nc1nnc(Cc2ccccc2)s1)c1ccco1,-,-,-,-,-,-
COC(=O)CNc1n[nH]c(=S)[nH]c1=O,-,?,?,-,?,?
C#CC(C)(CC)OC(=O)c1ccccc1C(=O)O (stereo not given),-,.,.,.,.,.
O=C(CCCn1c(=S)[nH]c2ccsc2c1=O)NCCc1ccccc1,-94,-,-,-,-,?
CCOC(=O)c1ccc(NC(=O)CCc2nc(-c3cccc(C)c3)no2)cc1,-,-,35µM,-,-,-
O=C(Nc1ccc(-c2noc(CCc3ccccc3)n2)cc1)c1ccco1,-,-,?,-56,-,-

# Screens from PubChem BioAssay.
